HT1080 IDH1KD tx – toxicity to HT-1080 IDH1 knockdown cells (counter line) | HT-1080 IDH1 knockdown viability, ATP luminescence, 48 h | Potency, µM (top dose mostly 46.1 µM), for the others: at the top dose activity, negative = toxicity, actives largely listed as cytotoxic | 2% of 360,000 active | AID 686971;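 further: potency means the concentration at half of the fitted maximal effect; 0% = DMSO wells and -100% = cell-free medium wells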
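Using the IDH1-knockdown HT-1080 line run in the same batch and compound series as the NT line, viability after 48 h at 37 °C was determined by CellTiter-Glo luminescence and expressed as % activity.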
HT1080-NT tox – kills 2HG-producing HT-1080-NT fibrosarcoma cells. AID 686970. HT-1080-NT fibrosarcoma viability, CellTiter-Glo ATP luminescence, 48 h. Potency, µM (highest dose often 46.1 µM), for inactives: top-dose activity, negative = less viability, actives largely listed as cytotoxic. 1.6% of 360,000 active;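 further: NT is the 2HG producing partner of a matched IDH1 knockdown line; potency means the concentration at half of the fitted maximal effect; 0% = DMSO-treated cells and -100% = media-only wells without cells; nearly all actives have a fitted effect of over 55% in size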
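A 48-hour cytotoxicity screen used HT-1080-NT cells plated 2 hours before compound delivery. ATP-based CellTiter-Glo luminescence measured viability, normalized to DMSO and no-cell controls.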
TDP1 cell noCPT – qHTS for Inhibitors of human tyrosyl-DNA phosphodiesterase 1 (TDP1): qHTS in cells in absence of CPT; Potency, µM (series often up to 46.2 µM), inactives show at the top dose activity change, negative = growth inhibition, most hits filed as inhibitors; AID 686978, 2013; 15% of 420,000 active; DT40 Tdp1-/- hTDP1 cells, no CPT, ATP luminescence, 48 h; further: potency means the concentration at half of the fitted maximal effect; nearly all actives have a fitted effect of over 55% in size
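Camptothecin absent (DMSO only). Human TDP1-complemented DT40 knockout cells, 400 cells/well, 37 °C for minimum 48 hr; ATP measured via CellTiter-Glo, 30 min dark incubation, luminescence.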
TDP1 cell CPT – DT40-hTDP1 cell growth loss with CPT. chicken DT40 Tdp1-/-;hTDP1 cells + 20 nM CPT, ATP luminescence, 48 h. Potency, µM (doses to about 46.2 µM), inactives show at the highest dose activity change, negative = growth inhibition, most hits filed as inhibitors. 12% of 420,000 active. AID 686979; further: potency means the concentration at half of the fitted maximal effect; nearly all actives have a fitted effect of over 55% in size
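Cell growth measured by CellTiter-Glo luminescence after a minimum 48 h, 37 C compound exposure with 20 nM CPT in Tdp1-knockout DT40 cells stably expressing hTDP1, seeded 400/well; qHTS titration format.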
IL-1B inflam inh – blocks inflammasome-driven IL-1 beta release; THP-1 LPS/ATP IL-1B secretion, AlphaLISA, 16 h; active compounds read low; activity change, % at 57.5 µM; 4.7% of 360,000 active; AID 743279; in the data active means activity change below about -50%; inconclusive means mostly about -30% to -49%
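THP-1 cells pretreated 1 hr with compounds (up to 57.5 uM final), then stimulated with LPS (250 ng/mL final) plus ATP (1.25 mM final); secreted IL-1B measured by AlphaLISA after 16 hr, decreased signal indicating inhibition.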
Numbers without * were called inactive; [ ] = remark or other dose. Hits are enriched below; roughly 19% of the tested compounds scored in any of these assays. Unless noted, the call rests on the fitted dose curve; in most records, active means well fitted curve in the direction sought with a large enough effect; inconclusive means small, poorly fitted or top-dose-only effect, or another doubt; inactive means no such curve, though single readings can be large; an effect the other way counts as inactive or inconclusive. Unless noted, on the % scale 0 is the no-effect control and ±100 the full control effect.

Screening Cc1ccc(C(=O)N2CCN(c3ccc([N+](=O)[O-])cc3-n3cccc3)CC2)cc1 returned HT1080 IDH1KD tx -21%, HT1080-NT tox -20%, TDP1 cell noCPT 18µM*, TDP1 cell CPT inconclusive and IL-1B inflam inh inconclusive.
Screening O=C(c1cccn1-c1nnc(N2CCCC2)s1)N1CCN(c2ccc(Cl)cc2)CC1 returned TDP1 cell noCPT 23µM* and TDP1 cell CPT 21µM*.
Screening Fc1ccc(NC(=S)Nc2ccc(Br)cc2)cc1 returned HT1080 IDH1KD tx inconclusive, HT1080-NT tox inconclusive, TDP1 cell noCPT 9.2µM*, TDP1 cell CPT 8.2µM* and IL-1B inflam inh -93*.
For O=C(O)/C=C(\Oc1ccccc1)C1(O)CCCCC1 the results were HT1080 IDH1KD tx -1%, HT1080-NT tox 0%, TDP1 cell noCPT -8%, TDP1 cell CPT -9% and IL-1B inflam inh 0.
Cc1cc(C)c(C(=O)c2cccs2)c(C)c1 was read as HT1080 IDH1KD tx 7%, HT1080-NT tox 11%, TDP1 cell noCPT -5%, TDP1 cell CPT 1% and IL-1B inflam inh -1.
`COc1ccc(-c2cn3nc(N4CCCC(C(=O)Nc5cc(C)cc(C)c5)C4)sc3n2)cc1` (stereo not drawn) gave TDP1 cell noCPT 8.2µM* and TDP1 cell CPT 8.2µM*.
Screening O=Cc1c(-[n+]2ccccc2)nc([O-])n1-c1ccccc1 returned HT1080 IDH1KD tx 8%, HT1080-NT tox 17%, TDP1 cell noCPT 18µM*, TDP1 cell CPT inconclusive and IL-1B inflam inh 16.
Screening CSc1cccc(NC(=O)CSc2nc3ccccc3o2)c1 returned HT1080 IDH1KD tx 29%, HT1080-NT tox 0%, TDP1 cell noCPT -12%, TDP1 cell CPT -10% and IL-1B inflam inh 13.
Screening COC(=O)[C@@]1(Cc2ccc(F)cc2)[C@H]2c3cc(C(=O)N4CCCC4)n(Cc4ccccc4)c3C[C@H]2CN1C(=O)c1ccccc1 returned HT1080 IDH1KD tx inconclusive, HT1080-NT tox inconclusive, TDP1 cell noCPT 23µM*, TDP1 cell CPT inconclusive and IL-1B inflam inh -51*.
Screening CCOC(=O)N1CCc2c(sc(NCc3ccc(N(C)C)cc3)c2C(=O)Nc2ccc(OC)cc2)C1 returned TDP1 cell noCPT inconclusive and TDP1 cell CPT 21µM*.
COc1ccc(-c2cc(C(F)(F)F)n3nc(C(N)=O)cc3n2)cc1 was read as HT1080 IDH1KD tx 19%, HT1080-NT tox 23%, TDP1 cell noCPT -14%, TDP1 cell CPT 1% and IL-1B inflam inh 23.
`COc1ccc(C(=O)N2CCCC(Nc3ccc(F)cc3)C2)c(OC)c1` (stereo not drawn) gave HT1080 IDH1KD tx 1%, HT1080-NT tox 2%, TDP1 cell noCPT -14%, TDP1 cell CPT -16% and IL-1B inflam inh 4.
`O=C(NCCCN1CCCCCC1)c1ccc2c(c1)sc1nc(-c3ccccc3)cn12` gave TDP1 cell noCPT 3.7µM* and TDP1 cell CPT 6.5µM*.
Screening CC(C)C(=O)Nc1nc(-c2ccc3c(c2)CCN3C(=O)C2CC2)cs1 returned HT1080 IDH1KD tx 5%, HT1080-NT tox 9%, TDP1 cell noCPT 13µM*, TDP1 cell CPT 12µM* and IL-1B inflam inh -12.
CCC(C)NC(=O)CN1C(=O)c2cccc3cccc1c23 (stereo not drawn) was read as HT1080 IDH1KD tx 2%, HT1080-NT tox -2%, TDP1 cell noCPT -9%, TDP1 cell CPT 7% and IL-1B inflam inh -1.
Screening COc1ccc(-c2noc(CCC(=O)Nc3cccnc3)n2)cc1 returned HT1080 IDH1KD tx 0%, HT1080-NT tox 4%, TDP1 cell noCPT inconclusive, TDP1 cell CPT inconclusive and IL-1B inflam inh -2.
`COc1ccc(-c2cn3nc(N4CCCC(C(=O)NCc5ccccc5C)C4)sc3n2)cc1` (stereo not drawn) gave TDP1 cell noCPT 10µM* and TDP1 cell CPT 13µM*.
